“And” between values parts separate entries of the source, which are not always exact repeats. Equal entries are not always repeated.

As a reminder, the inhibition is the drop in the measured response relative to a control, in per cent.

This assay concerns Proto-oncogene tyrosine-protein kinase receptor Ret (Homo sapiens), P07949 [V804L]. Particulars: at 0.1 µM.
Chain of Proto-oncogene tyrosine-protein kinase receptor Ret (Homo sapiens), P07949 [V804L] (P07949 whole entry V804L): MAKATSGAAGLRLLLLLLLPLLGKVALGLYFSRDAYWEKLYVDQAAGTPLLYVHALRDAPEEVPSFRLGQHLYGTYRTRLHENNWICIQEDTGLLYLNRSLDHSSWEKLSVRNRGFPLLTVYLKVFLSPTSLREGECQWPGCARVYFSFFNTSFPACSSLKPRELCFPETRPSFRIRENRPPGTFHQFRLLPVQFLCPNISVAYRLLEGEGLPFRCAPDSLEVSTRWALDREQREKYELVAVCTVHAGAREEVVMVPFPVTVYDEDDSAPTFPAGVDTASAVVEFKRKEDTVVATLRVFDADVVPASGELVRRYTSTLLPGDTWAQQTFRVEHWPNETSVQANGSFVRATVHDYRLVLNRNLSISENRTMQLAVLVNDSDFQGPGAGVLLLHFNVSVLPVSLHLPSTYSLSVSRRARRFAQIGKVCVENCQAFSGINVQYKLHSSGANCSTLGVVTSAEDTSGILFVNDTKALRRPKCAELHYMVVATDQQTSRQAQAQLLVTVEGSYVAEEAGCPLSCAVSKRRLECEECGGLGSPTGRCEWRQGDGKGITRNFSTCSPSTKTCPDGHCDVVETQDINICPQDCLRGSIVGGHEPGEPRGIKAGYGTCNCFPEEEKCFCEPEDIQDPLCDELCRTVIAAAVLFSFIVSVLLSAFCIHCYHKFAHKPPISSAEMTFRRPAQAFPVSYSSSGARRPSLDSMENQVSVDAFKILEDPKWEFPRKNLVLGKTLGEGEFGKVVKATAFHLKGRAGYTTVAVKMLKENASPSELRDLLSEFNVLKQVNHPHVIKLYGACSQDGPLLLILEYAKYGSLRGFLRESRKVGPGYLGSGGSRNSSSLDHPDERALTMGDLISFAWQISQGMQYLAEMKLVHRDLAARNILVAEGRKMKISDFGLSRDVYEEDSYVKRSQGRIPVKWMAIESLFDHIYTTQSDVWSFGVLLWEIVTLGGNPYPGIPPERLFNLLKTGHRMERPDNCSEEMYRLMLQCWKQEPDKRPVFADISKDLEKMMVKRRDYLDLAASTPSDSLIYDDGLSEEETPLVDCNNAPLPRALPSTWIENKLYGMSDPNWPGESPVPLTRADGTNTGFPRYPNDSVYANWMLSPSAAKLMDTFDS
Regarding `COc1ccc(Nc2ncc(-c3ccccc3)o2)cc1OC`, the inhibition is 4.53%.

In turn, `CCS(=O)(=O)c1ccc(OC)c(Nc2ncc(-c3cccc(C(C)=O)c3)o2)c1` displayed an inhibition of 5.03%.

The compound `CS(=O)(=O)Nc1ccc(-c2ccc3c(NC(=O)C4CC4)n[nH]c3c2)cc1` returned an inhibition of 4.24%.

With `CS(=O)(=O)CCNCc1ccoc1-c1ccc2ncnc(Nc3ccc(OCc4ccccc4)cc3)c2c1`, the inhibition worked out at 8.41%.

Compound `NS(=O)(=O)c1ccc(N/N=C2\C(=O)Nc3ccc(C(=O)NCc4ccncc4)cc32)cc1` had an inhibition of 31.4%.

Turning to `CN1CCC(C(=O)Nc2n[nH]c3nc(-c4ccc(O)cc4)c(Br)cc23)CC1`, the inhibition is 4.68% and 1.68%.

For `CN1CCN(Cc2ccc(-c3cc4ncnc(Nc5ccc(OCc6cccc(F)c6)c(Cl)c5)c4s3)o2)CC1`, the inhibition was 3.67% and 4.61%.

In turn, `COc1cc2c(cc1Nc1nc(Nc3cccc(F)c3C(N)=O)c3cc[nH]c3n1)N(C(=O)CN1CCN(C(C)C)CC1)CC2` showed an inhibition of 1.85%.

`COc1cccc(-n2ncc3c(N/N=C/c4ccc(C(=O)NCCN(C)C)cc4)ncnc32)c1`: the inhibition was found to be 12.7%.

In turn, `CN(c1ccc(NC(=O)NCCN2CCOCC2)cc1)c1ccnc(Nc2ccc(CS(C)(=O)=O)cc2)n1` registered an inhibition of 13.2%.

Take `Cc1nnc(-c2cccc(-c3ccc(C(=O)NCC4CC4)cc3)c2)o1`: the inhibition came to 4.63%.

In the case of `Cc1cc(O)cc(C)c1/C=C/c1cncc(C(N)=O)c1`, the inhibition is 0.84%.

Regarding `FC(F)(F)CNc1nccc(-c2cnn3ncccc23)n1`, the inhibition was 1.22%.

As for `NC(=O)c1ccc2c(-c3ccnc(NCCCO)n3)c(-c3ccc(F)cc3)nn2c1`, the inhibition turned out to be 1.73%.

As for `COc1ccc2ncn(-c3cc(O[C@H](C)c4ccccc4C(F)(F)F)c(C(N)=O)s3)c2c1`, the inhibition was found to be 3.57%.

For the origin of these results see ChEMBL document CHEMBL1961873, “Compounds: GSK PKIS; Assays: Nanosyn kinase panel” (2012).
